Results on 15 compounds are retold here after PubChem BioAssay AID2599 (Sanford-Burnham Center for Chemical Genomics, 2010).

SMILES strings stand for the structures. The campaign covered roughly 330,000 compounds. About 5,800 (1.8%) were called active.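 Rule for the calls: active = inhibition above about 50% at the single tested dose (limit read from the data); inactive = the rest.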 The full list was thinned out, with actives kept by preference.

In the test the target is Sentrin-specific protease 6 (Homo sapiens) (UniProt Q9GZR1). Kind of test: SENP6 protease inhibitors, primary screen, biochemical, luminescence, uHTS (AID 2599).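 Note: plate controls were DMSO wells with enzyme for no effect and DMSO wells lacking enzyme for full effect.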 Particulars: Recombinant SENP6 catalytic domain, aminoluciferin luminescence; at 10 µM; hits give high values.
Chain of Sentrin-specific protease 6 (Homo sapiens) (Q9GZR1 628-1112 limits assumed): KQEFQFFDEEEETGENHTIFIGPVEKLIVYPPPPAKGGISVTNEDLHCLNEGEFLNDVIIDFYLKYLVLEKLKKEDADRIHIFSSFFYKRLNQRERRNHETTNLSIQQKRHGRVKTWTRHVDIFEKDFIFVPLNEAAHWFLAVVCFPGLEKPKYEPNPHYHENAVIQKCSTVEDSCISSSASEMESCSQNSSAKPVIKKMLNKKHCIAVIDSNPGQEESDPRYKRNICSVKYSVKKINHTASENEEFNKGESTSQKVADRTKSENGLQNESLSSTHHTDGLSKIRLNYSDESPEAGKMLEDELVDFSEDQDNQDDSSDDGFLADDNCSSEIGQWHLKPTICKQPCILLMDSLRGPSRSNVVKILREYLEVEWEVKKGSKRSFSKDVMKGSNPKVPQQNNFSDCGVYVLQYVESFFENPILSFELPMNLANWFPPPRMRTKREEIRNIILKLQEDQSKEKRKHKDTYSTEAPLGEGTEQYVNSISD
As a reminder, the inhibition is the relative decrease from the control value, in per cent. On to `C/C(=N/O)c1ccc2ccc3ccccc3c2c1`, for which the inhibition is 53.8% (active). As for `CCCCCCCCCCCCn1ccc(=N)cc1`, the figure is -35.7% (inactive); as for `O=c1[nH]c(=O)n(-c2ccc(F)cc2)c(O)c1C=NCCN1CCCCC1`, -0.13% (inactive); as for `CC[N+](CC)(CC)CCCCCCCCCC[N+](CC)(CC)CC`, -14.6% (inactive). As for `C/C(CCc1c[nH]c2ccccc12)=N\O`, the figure is -0.527% (inactive). With `COc1cc(Cn2c(N)c(C(=O)NCc3ccco3)c3nc4ccccc4nc32)cc(OC)c1OC` the figure was 83.6% (active). Take `CCOC(=O)c1c(N)n(CCN2CCOCC2)c2nc3ccccc3nc12`: the inhibition was -28.7% (inactive). On to `O=C(NC(=S)N1C[C@H]2C[C@H](C1)c1cccc(=O)n1C2)c1ccc(F)cc1`, for which the inhibition was 0.817% (inactive). As for `CCOC(=O)c1c(N)n(Cc2ccccc2)c2nc3ccccc3nc12`, the figure is 29.7% (inactive); as for `Cc1cc2ccccn2c1C(C[N+](=O)[O-])c1c(F)cccc1Cl` (stereo not given), -24.7% (inactive).

`O=[N+]([O-])c1cnc2ccc3ccccc3c2c1`: the inhibition was -4.31% (inactive). As to `CC(=O)N1CN2CN(C(C)=O)CC(C(=O)c3ccc(Br)cc3)(C2)C1`, the inhibition was -9.66% (inactive). Regarding `O=C(c1cc(-c2ccncc2)nc2ccccc12)N1CCC2(CC1)OCCO2`, the inhibition was 5.91% (inactive).

On to `O=C(Nc1cccc2ccccc12)N1CCC2(CC1)OCCO2`, for which the inhibition is 63.7% (active). Regarding `COc1ccc(NC(=O)N2CCC3(CC2)OCCO3)c(OC)c1`, the inhibition is -19.7% (inactive).
